According to PubChem BioAssay (EPA / NIEHS):
The source made the active and inactive calls. How the source made its calls: active means hit-call score of the fitted dose curve at least 0.9, where 1 is the maximum; inactive means score below 0.9.

read-out: DNA damage-inducible transcript 3 (DDIT3), DDIT3 (gene 1649); assay: LTEA_HepaRG_DDIT3: Life Technologies and Expression Analysis (LTEA) Assay for DNA damage-inducible transcript 3 (DDIT3) using HepaRG (AID 2283488); conditions: mRNA level, 48 h; actives raise or lower the signal
Method: LTEA_HepaRG is a cell based, multiplexed-readout assay that uses HepaRG, a human liver cell line, with measurements taken at 48 hours after chemical dosing on a 96-well plate.LTEA_HepaRG_DDIT3 is one of 102 assay component(s) measured in the LTEA HepaRG cell culture assay. It is a marker of Oxidative Stress.Data from the assay component LTEA_HepaRG_DDIT3 was analyzed into 1 endpoint. This assay endpoint, LTEA_HepaRG_DDIT3, was analyzed with bidirectional fitting relative to DMSO as the negative control and baseline of activity. Using a type of inducible reporter, measures of mRNA induction for gain or loss-of-signal activity can be used to understand regulation of transcription factor activity. To generalize the intended target to other relatable targets, this assay endpoint is annotated to the dna binding intended target family, where the subfamily is basic leucine zipper.
A total of 1060 chemcials from the ToxCast library were tested in eight-point concentration-response experiments. Cell culture and cytotoxicity assays were conducted at Thermo Fisher Scientific's Custom Services facility (Madison, WI). A single lot of human HepaRG cells (Thermo Fisher Scientific, Frederick, MD) was used for the cell culture experiments. 96-well format collagen type I coated plates of human HepaRG cells were prepared using established methods. Briefly, cryopreserved HepaRG cells were thawed, plated at a density of approximately 100,000 cells/well in HepaRG Thaw, Plate, and General Purpose media (HPRG770, Thermo Fisher Scientific), and incubated for 48 hours. 0.5% DMSO was selected as vehicle control to balance the requisite need of DMSO in HepaRG cultures to maintain differentiation (for example, baseline metabolism, proportions of hepatocytes vs. cholangiocytes), while enabling further hepatic receptor pathway activation (for example, PXR and CAR) in response to chemical exposure. 48 hours after plating, the culture medium was replaced with HepaRG Serum-Free Incudtion Media. Cells were exposed to each test chemical in duplicate and maintained in CO2 incubators for another 48 hours. Chemical plates were thawed to room temperature and 200x concentrations of treatment groups were prepared. 8-point conentration-reponse curves were made with the highest exposure at 100 uM, followed by half-log dilutions, all in 0.5% DMSO. Each test plate contained variouse controls, induction positive controls (1mM phenobarbital), cytotoxicity positive controls ([…] aflatoxin B1), vehicle controls (0.5% DMSO), and total lysis controls (0.5% DMSO). Cell morphology images were taken using an Essen IncuCyte FLR automated microscope, with six 96-well plates imaged in about 24 minutes. Images were captured and exported and JPEG files. Spent culture media was transfered to black-well plates for the LDH assay, and remaining media was sorted at -80 C for later use. Cells were treated with RLT buffer and frozen until shipped for gene expression analysis. Total RNA was isolated from the cell suspension in 75 uL of Buffer RLT (Qiagen, Germantown, MD 20874) by Quintiles/Expression Analysis (Durham, NC) using a custom isolation procedure. Total RNA from each plate well was transferred to a preamplification plate. Fluidigm's 96.96 Dynamic ArrayTM (Fluidigm, Amsterdam, the Netherlands) technology was used for gene expression analyses by quantitative reverse transcription polymerase chain reaction (qRT-PCR, performed by Quintiles/Expression Analysis, Durham, NC)89. Standard TaqManTM Assays (Applied Biosystems/ThermoFisher Scientific, Foster City, CA) were used to assess the expression of 93 genes selected based on their selectivity and sensitivity to important hepatic receptors known to be modulated by environmental chemicals; importance in human hepatocyte functionality; and hepatotoxicity. […]

Row | SMILES | outcome | AC50
1 | NCCOCCOCCN | inactive | –
2 | Nc1nc(=S)c2[nH]cnc2[nH]1 | – | 8.69 µM (active)
3 | COC(=O)CCCC(=O)OC | inactive | –
4 | NC=O | inactive | –
5 | Oc1ccc(O)cc1 | inactive | –
6 | CCCCC(CC)COP(=O)(OCC(CC)CCCC)OCC(CC)CCCC (stereo not given) | inactive | –
7 | Cc1cc(SC2=C(O)C[C@@](CCc3ccc(N)cc3)(C(C)C)OC2=O)c(C(C)(C)C)cc1CO | inactive | –
8 | N[C@@H](Cc1c[nH]c2ccccc12)C(=O)O | inactive | –
9 | CC(=O)S[C@H](C(=O)N[C@H]1Cc2ccccc2[C@H]2CCC[C@@H](C(=O)O)N2C1=O)C(C)C | inactive | –
10 | C=CCc1ccc(OC)c(OC)c1 | inactive | –
11 | CC(COCC(C)OC(=O)c1ccccc1)OC(=O)c1ccccc1 (stereo not given) | inactive | –
12 | CCN(CC)CCOc1ccc(C(=C(Cl)c2ccccc2)c2ccccc2)cc1 | – | 42 µM (active)
13 | O=NO | inactive | –
14 | CCC(C)N(C)C(=O)c1cc2ccccc2c(-c2ccccc2Cl)n1 (stereo not given) | – | 46.6 µM (active)
15 | CC(C)NCC(O)c1ccc(O)c(O)c1 (stereo not given) | inactive | –
16 | CCc1nc(N)nc(N)c1-c1ccc(Cl)cc1 | – | 77.8 µM (active)
17 | C=CCCCCCCCCCCCC | inactive | –
18 | CCCCCCC(CCCCCCCCCCC(=O)OCC(COC(C)=O)OC(C)=O)OC(C)=O (stereo not given) | inactive | –
19 | CCCCCCCCCCCCCCCCO | inactive | –
20 | O=C(Oc1ccccc1)c1cccc(C(=O)Oc2ccccc2)c1 | inactive | –

Row | SMILES | outcome | AC50
21 | O=C(O)CN(CC(=O)O)CC(=O)O | inactive | –
22 | COC(=O)CCC(=O)OC | inactive | –
23 | CS(=O)(=O)c1ccc([C@@H](C[C@H]2CCC(=O)C2)C(=O)Nc2cnccn2)cc1Cl | – | 18.6 µM (active)
24 | CC(N)=O | inactive | –
25 | NC(=Nc1ccccc1)Nc1ccccc1 | – | 27.6 µM (active)
26 | CO[C@@H]1COCC[C@@H]1N[C@@H]1CC[C@@](C(=O)N2CCc3ncc(C(F)(F)F)cc3C2)(C(C)C)C1 | inactive | –
27 | O=C1c2c(O)cccc2Cc2cccc(O)c21 | inactive | –
28 | COc1ccc(OC(F)(F)F)cc1CN[C@H]1CCCN[C@H]1c1ccccc1 | – | 72.8 µM (active)
29 | O=C1OC(c2ccc(O)cc2)(c2ccc(O)cc2)c2ccccc21 | inactive | –
30 | C/C=C/c1ccc(OC)cc1 | inactive | –
31 | CC(C)c1cccc(C(C)C)c1 | inactive | –
32 | COC(=O)[C@H]1[C@H]2C[C@@H]3c4[nH]c5cc(OC)ccc5c4CCN3C[C@H]2C[C@@H](OC(=O)c2cc(OC)c(OC)c(OC)c2)[C@@H]1OC | – | 55.1 µM (active)
33 | CCCC(=O)O | inactive | –
34 | CCCCCCCCCCCCCCOS(=O)(=O)O | inactive | –
35 | CC(=O)[C@@]1(O)CC[C@H]2[C@@H]3CCC4=CC(=O)CC[C@]4(C)[C@H]3CC[C@@]21C | inactive | –
36 | CN(C)CCCN(C)CCCN(C)C | inactive | –
37 | CC(C)(O)c1ccc(CNC(=O)c2cccnc2Oc2ccc(F)cc2)cc1 | inactive | –
38 | CC(C)c1cccc(C(C)C)c1NC(=O)NS(=O)(=O)c1cc(C(C)(C)O)co1 | inactive | –
39 | COc1ccc(C(=O)Nc2nc3ccccc3c(NCc3ccccc3)c2C#N)cc1 | inactive | –
40 | CC(C)COC(=O)CCCCC(=O)OCC(C)C | inactive | –
